Source: paper PMC7862700, “An all-to-all approach to the identification of sequence-specific readers for epigenetic DNA modifications on cytosine”

Key:
Assay in all cases: DAPPL (digital affinity profiling via proximity ligation, sequencing); 10 mM Tris-HCl pH 7.5, 50 mM NaCl, 1 mM DTT, 4% glycerol, room temperature, 30 min; GST-TFs on glutathione beads, 16-mer random dsDNA library, 0.1% formaldehyde crosslink after washing; high values mean tight binding
Settings in all cases: protein: recombinant; tags: N-terminal GST; dsDNA, one strand shown
FLI1 = biological target: T1, FLI1 (Homo sapiens, UniProt Q01543 1-452)
T1 sequence: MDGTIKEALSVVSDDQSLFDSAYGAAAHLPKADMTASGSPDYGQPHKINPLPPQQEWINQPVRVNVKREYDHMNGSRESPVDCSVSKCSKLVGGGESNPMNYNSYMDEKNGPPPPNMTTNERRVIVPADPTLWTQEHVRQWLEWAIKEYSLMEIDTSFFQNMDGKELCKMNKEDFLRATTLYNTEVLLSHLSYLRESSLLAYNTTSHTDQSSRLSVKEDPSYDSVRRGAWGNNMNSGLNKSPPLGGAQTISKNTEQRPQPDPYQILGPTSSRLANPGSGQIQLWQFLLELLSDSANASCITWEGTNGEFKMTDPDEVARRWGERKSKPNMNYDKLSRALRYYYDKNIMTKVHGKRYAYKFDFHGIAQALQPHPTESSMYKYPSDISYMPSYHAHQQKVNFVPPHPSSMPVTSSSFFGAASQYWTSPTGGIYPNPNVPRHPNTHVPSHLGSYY
In short: (§1)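 Human transcription factors fused to GST were expressed in yeast, captured on glutathione beads, given DNA barcodes and pooled with a GST-only negative control. Pools were incubated with 200 nmole of a 16-mer random double-stranded DNA library in Tris/NaCl/DTT/glycerol buffer at room temperature for 30 min. They were then washed, crosslinked with 0.1% formaldehyde, proximity-ligated (BsaI/T4 ligase, 1 h, 37 °C), PCR-amplified and sequenced on an Illumina NextSeq500. Binding signal is each 6-mer's read frequency for a factor divided by its frequency for the GST control.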

ELK1 = biological target: T2, ELK1 (Homo sapiens, UniProt P19419 1-428)
T2 sequence: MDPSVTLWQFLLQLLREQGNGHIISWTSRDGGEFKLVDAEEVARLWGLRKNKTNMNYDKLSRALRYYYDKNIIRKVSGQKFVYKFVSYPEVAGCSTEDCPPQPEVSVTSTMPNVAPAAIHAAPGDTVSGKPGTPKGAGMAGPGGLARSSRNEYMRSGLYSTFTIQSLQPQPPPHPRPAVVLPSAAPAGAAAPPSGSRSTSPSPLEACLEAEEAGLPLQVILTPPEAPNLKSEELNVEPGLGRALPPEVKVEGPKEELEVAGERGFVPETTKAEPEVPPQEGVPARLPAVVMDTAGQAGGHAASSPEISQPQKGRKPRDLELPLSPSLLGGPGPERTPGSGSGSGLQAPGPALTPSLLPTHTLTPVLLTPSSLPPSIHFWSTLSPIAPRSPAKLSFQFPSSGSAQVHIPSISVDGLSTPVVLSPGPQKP
In short: as §1

GABPA = biological target: T3, GABPA (Homo sapiens, UniProt Q06546 1-454)
T3 sequence: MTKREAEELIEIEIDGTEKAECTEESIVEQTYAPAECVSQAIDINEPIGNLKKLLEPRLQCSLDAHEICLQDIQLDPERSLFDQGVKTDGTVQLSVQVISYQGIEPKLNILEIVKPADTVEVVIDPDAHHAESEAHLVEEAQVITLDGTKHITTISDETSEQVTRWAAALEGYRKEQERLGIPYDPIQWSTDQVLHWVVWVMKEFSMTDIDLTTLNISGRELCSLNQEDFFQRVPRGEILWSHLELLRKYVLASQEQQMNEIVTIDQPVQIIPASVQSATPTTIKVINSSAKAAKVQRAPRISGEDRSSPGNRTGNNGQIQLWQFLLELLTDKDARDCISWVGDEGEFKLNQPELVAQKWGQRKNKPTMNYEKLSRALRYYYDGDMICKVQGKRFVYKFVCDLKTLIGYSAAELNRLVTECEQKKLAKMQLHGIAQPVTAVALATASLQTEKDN
In short: as §1

ERG = biological target: T4, ERG (Homo sapiens, UniProt P11308 1-479)
T4 sequence: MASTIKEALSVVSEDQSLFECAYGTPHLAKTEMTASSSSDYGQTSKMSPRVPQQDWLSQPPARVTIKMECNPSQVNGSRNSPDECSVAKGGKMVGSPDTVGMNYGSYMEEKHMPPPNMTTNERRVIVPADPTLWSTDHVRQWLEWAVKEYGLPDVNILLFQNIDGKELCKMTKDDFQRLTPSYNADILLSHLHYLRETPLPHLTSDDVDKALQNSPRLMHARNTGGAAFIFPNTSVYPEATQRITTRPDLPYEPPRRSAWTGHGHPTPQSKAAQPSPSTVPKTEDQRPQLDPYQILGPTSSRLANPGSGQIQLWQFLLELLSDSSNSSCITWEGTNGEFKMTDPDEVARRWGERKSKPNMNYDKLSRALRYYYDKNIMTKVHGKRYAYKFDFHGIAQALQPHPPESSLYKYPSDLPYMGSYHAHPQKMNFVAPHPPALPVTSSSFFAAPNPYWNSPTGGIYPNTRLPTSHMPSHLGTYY
In short: as §1

ELF1 = ELF1 (Homo sapiens, UniProt P32519 1-619)
In short: as §1

EHF = biological target: T5, EHF (Homo sapiens, UniProt Q9NZC4 1-300)
T5 sequence: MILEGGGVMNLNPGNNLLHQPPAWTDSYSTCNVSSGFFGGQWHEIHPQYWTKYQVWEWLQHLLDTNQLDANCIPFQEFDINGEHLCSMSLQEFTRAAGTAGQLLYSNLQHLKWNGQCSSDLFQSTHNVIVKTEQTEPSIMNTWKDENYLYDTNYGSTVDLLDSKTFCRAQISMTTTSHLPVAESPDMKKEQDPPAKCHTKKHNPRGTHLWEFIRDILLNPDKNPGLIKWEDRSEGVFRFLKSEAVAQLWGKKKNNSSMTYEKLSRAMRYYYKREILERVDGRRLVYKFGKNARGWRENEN
In short: as §1

SPI1 = SPI1 (Homo sapiens, UniProt P17947 1-270)
In short: as §1

SPIB = SPIB (Homo sapiens, UniProt Q01892 1-262)
In short: as §1

ELK3 = biological target: T6, ELK3 (Homo sapiens, UniProt P41970 1-407)
T6 sequence: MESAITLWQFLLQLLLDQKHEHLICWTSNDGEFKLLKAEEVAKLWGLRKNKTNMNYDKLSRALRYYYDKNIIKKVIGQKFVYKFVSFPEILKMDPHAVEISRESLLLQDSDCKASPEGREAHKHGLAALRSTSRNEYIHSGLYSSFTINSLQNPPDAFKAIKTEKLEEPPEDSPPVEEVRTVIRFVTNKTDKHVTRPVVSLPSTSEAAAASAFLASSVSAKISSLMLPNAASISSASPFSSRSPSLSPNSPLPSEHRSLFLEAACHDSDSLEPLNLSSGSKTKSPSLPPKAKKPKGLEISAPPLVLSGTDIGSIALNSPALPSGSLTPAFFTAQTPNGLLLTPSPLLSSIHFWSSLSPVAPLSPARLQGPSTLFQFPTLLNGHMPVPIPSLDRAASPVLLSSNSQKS
In short: as §1

FEV = biological target: T7, FEV (Homo sapiens, UniProt Q99581 1-238)
T7 sequence: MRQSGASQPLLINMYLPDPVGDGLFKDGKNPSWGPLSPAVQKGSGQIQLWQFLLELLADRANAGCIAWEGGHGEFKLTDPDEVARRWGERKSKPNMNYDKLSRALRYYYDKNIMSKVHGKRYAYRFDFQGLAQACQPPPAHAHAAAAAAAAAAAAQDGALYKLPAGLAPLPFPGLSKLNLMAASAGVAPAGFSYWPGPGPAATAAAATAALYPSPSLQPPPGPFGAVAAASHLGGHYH
In short: as §1

ETV5 = ETV5 (Homo sapiens, UniProt P41161 1-510)
In short: as §1

SPIC = biological target: T8, SPIC (Homo sapiens, UniProt Q8N5J4 1-248)
T8 sequence: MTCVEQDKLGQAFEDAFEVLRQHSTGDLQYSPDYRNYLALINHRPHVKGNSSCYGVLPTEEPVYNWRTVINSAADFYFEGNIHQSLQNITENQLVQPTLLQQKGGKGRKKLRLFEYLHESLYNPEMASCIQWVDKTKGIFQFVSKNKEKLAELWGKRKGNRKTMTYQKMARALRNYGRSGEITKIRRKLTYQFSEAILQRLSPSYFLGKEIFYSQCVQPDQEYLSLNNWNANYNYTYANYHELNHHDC
In short: as §1

ELF4 = ELF4 (Homo sapiens, UniProt Q99607 1-663)
In short: as §1

ELK4 = biological target: T9, ELK4 (Homo sapiens, UniProt P28324-2 1-405)
T9 sequence: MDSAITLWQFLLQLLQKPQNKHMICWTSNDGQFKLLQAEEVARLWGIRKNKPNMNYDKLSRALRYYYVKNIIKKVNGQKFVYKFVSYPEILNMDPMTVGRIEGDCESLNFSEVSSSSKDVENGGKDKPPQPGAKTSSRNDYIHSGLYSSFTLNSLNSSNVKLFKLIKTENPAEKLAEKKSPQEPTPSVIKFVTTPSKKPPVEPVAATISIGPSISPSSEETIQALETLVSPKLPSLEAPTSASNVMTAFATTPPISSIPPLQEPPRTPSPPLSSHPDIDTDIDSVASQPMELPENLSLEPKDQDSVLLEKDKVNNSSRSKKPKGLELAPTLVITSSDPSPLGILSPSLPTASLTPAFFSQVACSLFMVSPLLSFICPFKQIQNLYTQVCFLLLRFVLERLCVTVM
In short: as §1

ETV2 = biological target: T10, ETV2 (Homo sapiens, UniProt O00321 1-342)
T10 sequence: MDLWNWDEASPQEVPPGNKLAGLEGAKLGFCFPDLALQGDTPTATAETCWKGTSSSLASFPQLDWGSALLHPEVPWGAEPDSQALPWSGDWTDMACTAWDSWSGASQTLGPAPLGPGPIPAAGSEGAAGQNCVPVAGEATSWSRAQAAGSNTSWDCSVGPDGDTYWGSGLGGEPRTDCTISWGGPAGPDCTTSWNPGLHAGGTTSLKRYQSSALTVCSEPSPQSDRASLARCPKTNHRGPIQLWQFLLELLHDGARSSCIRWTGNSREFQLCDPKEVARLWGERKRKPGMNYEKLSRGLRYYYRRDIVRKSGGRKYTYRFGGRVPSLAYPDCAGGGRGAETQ
In short: as §1

ELF3 = biological target: T11, ELF3 (Homo sapiens, UniProt P78545 1-371)
T11 sequence: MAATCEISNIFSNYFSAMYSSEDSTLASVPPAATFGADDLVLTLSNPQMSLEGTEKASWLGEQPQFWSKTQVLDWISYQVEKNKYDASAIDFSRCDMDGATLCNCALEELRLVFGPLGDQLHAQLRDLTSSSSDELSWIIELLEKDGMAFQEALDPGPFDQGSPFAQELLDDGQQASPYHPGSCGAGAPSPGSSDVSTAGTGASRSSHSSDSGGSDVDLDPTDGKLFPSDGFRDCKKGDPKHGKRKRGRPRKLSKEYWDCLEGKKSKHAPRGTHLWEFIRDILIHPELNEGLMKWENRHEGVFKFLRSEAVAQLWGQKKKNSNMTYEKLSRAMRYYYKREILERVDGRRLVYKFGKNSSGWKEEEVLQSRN
In short: as §1

ETV1 = ETV1 (Homo sapiens, UniProt P50549 1-477)
In short: as §1

ETV5, sequence (P41161 whole entry): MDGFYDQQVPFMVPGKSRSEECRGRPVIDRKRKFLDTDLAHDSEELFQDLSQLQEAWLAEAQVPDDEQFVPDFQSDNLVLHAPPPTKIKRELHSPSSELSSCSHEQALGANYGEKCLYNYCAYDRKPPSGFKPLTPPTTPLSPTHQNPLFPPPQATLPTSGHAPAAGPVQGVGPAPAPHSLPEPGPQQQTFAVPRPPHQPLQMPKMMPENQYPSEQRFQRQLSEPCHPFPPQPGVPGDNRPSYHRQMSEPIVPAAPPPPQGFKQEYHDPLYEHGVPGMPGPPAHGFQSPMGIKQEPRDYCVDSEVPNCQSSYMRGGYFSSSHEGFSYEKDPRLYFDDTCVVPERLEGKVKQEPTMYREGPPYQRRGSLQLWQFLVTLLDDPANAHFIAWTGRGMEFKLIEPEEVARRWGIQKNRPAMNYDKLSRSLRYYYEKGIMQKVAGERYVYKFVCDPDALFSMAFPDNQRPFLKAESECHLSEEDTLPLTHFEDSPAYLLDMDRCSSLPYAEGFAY
ETV1, sequence (P50549 whole entry): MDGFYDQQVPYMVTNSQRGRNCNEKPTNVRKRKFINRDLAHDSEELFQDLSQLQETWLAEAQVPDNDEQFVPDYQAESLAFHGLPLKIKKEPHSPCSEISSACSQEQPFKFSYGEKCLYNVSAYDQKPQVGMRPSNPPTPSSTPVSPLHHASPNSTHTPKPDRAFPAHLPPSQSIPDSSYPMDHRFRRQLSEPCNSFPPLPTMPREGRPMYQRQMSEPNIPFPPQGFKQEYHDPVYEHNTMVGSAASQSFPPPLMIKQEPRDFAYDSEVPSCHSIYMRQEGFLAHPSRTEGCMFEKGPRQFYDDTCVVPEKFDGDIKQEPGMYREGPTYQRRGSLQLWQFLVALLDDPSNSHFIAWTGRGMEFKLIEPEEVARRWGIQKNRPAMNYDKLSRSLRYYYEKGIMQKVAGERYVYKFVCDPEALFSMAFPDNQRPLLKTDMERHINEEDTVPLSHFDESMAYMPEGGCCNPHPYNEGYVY
ELF1, sequence (P32519 whole entry): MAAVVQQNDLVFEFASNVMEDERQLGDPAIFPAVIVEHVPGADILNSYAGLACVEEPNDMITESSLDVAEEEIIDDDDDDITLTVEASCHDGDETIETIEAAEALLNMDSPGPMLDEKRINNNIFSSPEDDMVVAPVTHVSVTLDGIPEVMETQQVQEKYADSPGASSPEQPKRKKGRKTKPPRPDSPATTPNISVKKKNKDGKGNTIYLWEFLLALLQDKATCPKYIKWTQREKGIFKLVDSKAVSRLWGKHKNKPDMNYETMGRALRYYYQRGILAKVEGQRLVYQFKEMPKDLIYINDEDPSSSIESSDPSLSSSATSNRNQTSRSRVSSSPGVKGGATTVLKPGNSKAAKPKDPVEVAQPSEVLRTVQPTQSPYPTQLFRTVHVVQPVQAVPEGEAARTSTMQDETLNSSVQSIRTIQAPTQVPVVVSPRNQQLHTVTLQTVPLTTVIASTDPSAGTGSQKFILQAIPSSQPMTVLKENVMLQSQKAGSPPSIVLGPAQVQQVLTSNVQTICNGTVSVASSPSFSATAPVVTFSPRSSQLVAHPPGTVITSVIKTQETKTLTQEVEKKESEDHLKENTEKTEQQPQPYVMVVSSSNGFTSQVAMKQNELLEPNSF
ELF4, sequence (Q99607 whole entry): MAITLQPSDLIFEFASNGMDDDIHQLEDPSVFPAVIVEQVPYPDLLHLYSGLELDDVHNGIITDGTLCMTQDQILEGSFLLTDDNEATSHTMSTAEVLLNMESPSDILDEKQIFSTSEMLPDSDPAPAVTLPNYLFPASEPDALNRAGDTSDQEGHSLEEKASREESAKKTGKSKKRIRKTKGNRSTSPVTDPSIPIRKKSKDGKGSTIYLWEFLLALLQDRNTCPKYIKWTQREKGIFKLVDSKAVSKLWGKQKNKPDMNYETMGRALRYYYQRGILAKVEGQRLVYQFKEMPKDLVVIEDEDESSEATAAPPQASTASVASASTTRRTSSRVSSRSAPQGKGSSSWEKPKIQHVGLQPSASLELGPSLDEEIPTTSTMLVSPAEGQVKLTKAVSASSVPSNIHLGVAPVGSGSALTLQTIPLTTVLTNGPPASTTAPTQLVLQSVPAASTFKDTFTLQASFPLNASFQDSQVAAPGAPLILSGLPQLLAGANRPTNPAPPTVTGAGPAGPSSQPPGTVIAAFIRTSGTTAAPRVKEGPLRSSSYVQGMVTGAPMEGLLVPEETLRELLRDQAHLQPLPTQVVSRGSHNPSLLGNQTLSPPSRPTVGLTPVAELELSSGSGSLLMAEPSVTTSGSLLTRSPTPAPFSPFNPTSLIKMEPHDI
SPIB, sequence (Q01892 whole entry): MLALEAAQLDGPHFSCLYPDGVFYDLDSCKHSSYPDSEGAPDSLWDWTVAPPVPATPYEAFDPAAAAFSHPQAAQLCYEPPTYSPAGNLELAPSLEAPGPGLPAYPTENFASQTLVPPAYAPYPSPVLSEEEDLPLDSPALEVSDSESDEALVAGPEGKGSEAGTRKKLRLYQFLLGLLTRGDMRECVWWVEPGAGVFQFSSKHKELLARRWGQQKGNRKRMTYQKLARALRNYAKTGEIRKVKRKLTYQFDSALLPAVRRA

Row | Sequence | binding signal (FLI1) | binding signal (ELK1) | binding signal (GABPA) | binding signal (ERG) | binding signal (ELF1) | binding signal (EHF) | binding signal (SPI1) | binding signal (SPIB) | binding signal (ELK3) | binding signal (FEV) | binding signal (ETV5) | binding signal (SPIC) | binding signal (ELF4) | binding signal (ELK4) | binding signal (ETV2) | binding signal (ELF3) | binding signal (ETV1)
1 | CGTAAC | 1.19 fold enrichment (6-mer frequency, TF over GST control) | 1.12 fold enrichment (6-mer frequency, TF over GST control) | 1.17 fold enrichment (6-mer frequency, TF over GST control) | 1.07 fold enrichment (6-mer frequency, TF over GST control) | 1.11 fold enrichment (6-mer frequency, TF over GST control) | 1.16 fold enrichment (6-mer frequency, TF over GST control) | 1.08 fold enrichment (6-mer frequency, TF over GST control) | 1.16 fold enrichment (6-mer frequency, TF over GST control) | 1.07 fold enrichment (6-mer frequency, TF over GST control) | 1.09 fold enrichment (6-mer frequency, TF over GST control) | 1.1 fold enrichment (6-mer frequency, TF over GST control) | 1.27 fold enrichment (6-mer frequency, TF over GST control) | 1.23 fold enrichment (6-mer frequency, TF over GST control) | 1.13 fold enrichment (6-mer frequency, TF over GST control) | 1.12 fold enrichment (6-mer frequency, TF over GST control) | 1.18 fold enrichment (6-mer frequency, TF over GST control) | 1.13 fold enrichment (6-mer frequency, TF over GST control)
2 | CGTCAA | 1.2 fold enrichment (6-mer frequency, TF over GST control) | 1.15 fold enrichment (6-mer frequency, TF over GST control) | 1.19 fold enrichment (6-mer frequency, TF over GST control) | 1.11 fold enrichment (6-mer frequency, TF over GST control) | 1.11 fold enrichment (6-mer frequency, TF over GST control) | 1.12 fold enrichment (6-mer frequency, TF over GST control) | 1.01 fold enrichment (6-mer frequency, TF over GST control) | 1.27 fold enrichment (6-mer frequency, TF over GST control) | 1.06 fold enrichment (6-mer frequency, TF over GST control) | 1.08 fold enrichment (6-mer frequency, TF over GST control) | 1.08 fold enrichment (6-mer frequency, TF over GST control) | 1.19 fold enrichment (6-mer frequency, TF over GST control) | 1.15 fold enrichment (6-mer frequency, TF over GST control) | 1.12 fold enrichment (6-mer frequency, TF over GST control) | 1.2 fold enrichment (6-mer frequency, TF over GST control) | 1.2 fold enrichment (6-mer frequency, TF over GST control) | 1.12 fold enrichment (6-mer frequency, TF over GST control)
